Assay results from PubChem BioAssay (NCI).
This is part of a sample that, as a whole, favours compounds with a hit. Of some 79,000 tested, about 15% had one in any assay. Calls of active or inactive are those of the source. Cut-off read from the data, not from the text of the source: active = growth inhibition above about 70%; inactive = the rest.

Assays:
[1] = NCI Yeast Anticancer Drug Screen. Data for the rad52 strain (AID 147);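 note: 0% = growth of vehicle-treated control cultures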; conditions: S. cerevisiae rad52 mutant growth inhibition, stronger effect = higher value
Outline: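 Read-out: growth inhibition versus vehicle-treated controls. Cells were a DNA repair-deficient yeast strain treated with compounds.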

[2] = NCI Yeast Anticancer Drug Screen. Data for the wt1 strain (AID 149);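 note: 0% = growth of vehicle-treated wt1 cultures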; conditions: S. cerevisiae wt1 strain (SPY 50644) growth inhibition, stronger effect = higher value
Outline: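 Compounds are added to wt1 yeast cultures. Growth is then measured. Inhibition is expressed relative to vehicle-treated controls.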

[3] = NCI Yeast Anticancer Drug Screen. Data for the mgt1 strain (AID 153); conditions: S. cerevisiae mgt1 mutant growth inhibition, stronger effect = higher value
Outline: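 mgt1 yeast grown with test compound; read-out is growth inhibition versus vehicle-treated cultures.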

[4] = NCI Yeast Anticancer Drug Screen. Data for the rad50 strain (AID 155);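 note: 0% = growth of vehicle-only cultures of the same strain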; conditions: S. cerevisiae rad50 strain growth inhibition, stronger effect = higher value
Outline: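 Inhibition values express reduced yeast growth in compound-treated cultures relative to vehicle-treated controls.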

[5] = NCI Yeast Anticancer Drug Screen. Data for the mec2-1 strain (AID 157); conditions: S. cerevisiae mec2-1 strain, stronger effect = higher value
Outline: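 Yeast mec2-1 mutant treated with compound. Readout: growth inhibition vs vehicle controls.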

[6] = NCI Yeast Anticancer Drug Screen. Data for the rad14 strain (AID 159);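 note: 0% = growth of vehicle-treated control cultures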; conditions: S. cerevisiae rad14 strain growth inhibition, stronger effect = higher value
Outline: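 A mutant yeast strain defective in DNA damage repair is treated with compound; inhibition of its growth is scored against untreated, vehicle-exposed cultures.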

[7] = NCI Yeast Anticancer Drug Screen. Data for the sgs1 mgt1 strain (AID 161);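 note: 0% = growth of cultures given vehicle only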; conditions: S. cerevisiae sgs1 mgt1 strain, stronger effect = higher value
Outline: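 Test agents were incubated with a DNA-repair-mutant yeast strain. Growth was then read and compared against vehicle-treated controls.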

[8] = NCI Yeast Anticancer Drug Screen. Data for the CLN2oe strain (AID 163);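 note: 0% = growth of vehicle-only control cultures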; conditions: S. cerevisiae CLN2oe strain, stronger effect = higher value
Outline: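 Read-out: yeast growth inhibition, expressed relative to vehicle-only controls. The strain bears an engineered cell-cycle alteration.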

[9] = NCI Yeast Anticancer Drug Screen. Data for the bub3 strain (AID 167); conditions: S. cerevisiae bub3 mutant strain, stronger effect = higher value
Outline: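 Steps: expose the mutant yeast strain to compound; grow alongside vehicle-treated cultures; measure growth; express inhibition against the vehicle cultures.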

[10] = NCI Yeast Anticancer Drug Screen. Data for the wt2 strain (AID 169);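 note: 0% = growth of vehicle-treated yeast cultures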; conditions: S. cerevisiae wt2 strain growth inhibition, stronger effect = higher value
Outline: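 Read-out: growth inhibition versus vehicle-treated control cultures after compound exposure of the yeast strain.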

[11] = NCI Yeast Anticancer Drug Screen. Data for the mlh1 strain (AID 171);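 note: 0% = growth of vehicle-treated control cultures of the same strain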; conditions: S. cerevisiae mlh1 strain growth inhibition, stronger effect = higher value
Outline: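 Read-out: growth inhibition versus vehicle controls. Strain: engineered yeast with a defined DNA repair or cell cycle defect, compound-treated.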

[12] = NCI Yeast Anticancer Drug Screen. Data for the sgs1 strain (AID 173);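 note: 0% = growth of vehicle-only control cultures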; conditions: S. cerevisiae sgs1 mutant, stronger effect = higher value
Outline: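 Read-out: yeast growth inhibition relative to vehicle controls, following compound exposure of a strain with a defined DNA repair/cell cycle alteration.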

[13] = NCI Yeast Anticancer Drug Screen. Data for the mlh1 rad18 strain (AID 175); conditions: S. cerevisiae mlh1 rad18 strain growth inhibition, stronger effect = higher value
Outline: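 Yeast w/ defined DNA-repair lesions; compound exposure; growth vs vehicle controls → % inhibition.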

[14] = NCI Yeast Anticancer Drug Screen. Data for the rad18 strain (AID 177); conditions: S. cerevisiae rad18 mutant growth inhibition, stronger effect = higher value
Outline: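 Readout: growth inhibition vs vehicle controls. Cells: genetically altered yeast strain, DNA repair defect.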

[15] = NCI Yeast Anticancer Drug Screen. Data for the cln2 rad14 strain (AID 165);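 note: 0% = growth equal to vehicle treated cultures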; conditions: S. cerevisiae cln2 rad14 strain, stronger effect = higher value
Outline: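 cln2 rad14 yeast strain; compound exposure; growth inhibition read vs vehicle controls.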

[16] = at 5.0 µM (retest, dose inferred, filed as 0.5)
[17] = at 50.0 µM (retest, dose inferred, filed as 5.0)

Measured: growth inhibition

OCC1OC(OCC(O)C(O)C(O)C(/C=N/Nc2ccccc2)=N/Nc2ccccc2)C(O)C(O)C1O (stereo unspecified)
inactive: [1]; at 1.2 µM 2% | [1]; at 3.7 µM 9% | [1]; at 11.0 µM 16% | [1]; at 33.0 µM 18% | [1]; at 100.0 µM 45% | [2]; at 1.2 µM 4% | [2]; at 3.7 µM 17% | [2]; at 11.0 µM 21% | [2]; at 33.0 µM 24% | [2]; at 100.0 µM 28% | [3]; at 1.2 µM 3% | [3]; at 3.7 µM 12% | [3]; at 11.0 µM 11% | [3]; at 33.0 µM 11% | [3]; at 100.0 µM 5% | [4]; at 1.2 µM -5% | [4]; at 3.7 µM 13% | [4]; [16] 15% | [4]; at 11.0 µM 29% | [4]; at 33.0 µM 32% | [4]; [17] 22% | [4]; at 100.0 µM 55% | [5]; at 1.2 µM -2% | [5]; at 3.7 µM 16% | [5]; [16] 1% | [5]; at 11.0 µM 20% | [5]; at 33.0 µM 31% | [5]; [17] 13% | [5]; at 100.0 µM 68% | [6]; at 1.2 µM -1% | [6]; at 3.7 µM 1% | [6]; at 11.0 µM 4% | [6]; at 33.0 µM 9% | [6]; at 100.0 µM 28% | [7]; [16] 7% | [7]; [17] -2% | [8]; at 1.2 µM 4% | [8]; at 3.7 µM 8% | [8]; at 11.0 µM 10% | [8]; at 33.0 µM 9% | [8]; at 100.0 µM 40% | [9]; at 1.2 µM 2% | [9]; at 3.7 µM 9% | [9]; [16] 12% | [9]; at 11.0 µM 10% | [9]; at 33.0 µM 12% | [9]; [17] 41% | [9]; at 100.0 µM 47% | [10]; at 1.2 µM 1% | [10]; at 3.7 µM 7% | [10]; at 11.0 µM 20% | [10]; at 33.0 µM 17% | [10]; at 100.0 µM 17% | [11]; at 1.2 µM -2% | [11]; at 3.7 µM 4% | [11]; at 11.0 µM 8% | [11]; at 33.0 µM 11% | [11]; at 100.0 µM 30% | [12]; at 1.2 µM 3% | [12]; at 3.7 µM 13% | [12]; at 11.0 µM 16% | [12]; at 33.0 µM 19% | [12]; at 100.0 µM 35% | [13]; [16] 18% | [13]; [17] 31% | [14]; at 1.2 µM 7% | [14]; at 3.7 µM 25% | [14]; at 11.0 µM 30% | [14]; at 33.0 µM 39%
active: [4]; at 50.0 µM 99.2% | [5]; at 50.0 µM 99.5% | [7]; at 50.0 µM 93.3% | [9]; at 50.0 µM 99.2% | [13]; at 50.0 µM 99.4% | [14]; at 100.0 µM 81%

Cc1cc(O)cc(O)c1N=Nc1ccc([N+](=O)[O-])cc1
inactive: [1]; at 1.2 µM 5% | [1]; at 3.7 µM 12% | [1]; at 11.0 µM 11% | [1]; at 33.0 µM 20% | [1]; at 100.0 µM 32% | [2]; at 1.2 µM 12% | [2]; at 3.7 µM 17% | [2]; at 11.0 µM 21% | [2]; at 33.0 µM 51% | [2]; at 100.0 µM 62% | [3]; at 1.2 µM 11% | [3]; at 3.7 µM 15% | [3]; at 11.0 µM 23% | [3]; at 33.0 µM 59% | [3]; at 100.0 µM 64% | [4]; at 1.2 µM -6% | [4]; at 3.7 µM 2% | [4]; [16] 47% | [4]; at 11.0 µM -1% | [4]; at 33.0 µM 18% | [4]; at 100.0 µM 31% | [5]; at 1.2 µM 7% | [5]; at 3.7 µM 8% | [5]; [16] 54% | [5]; at 11.0 µM 8% | [5]; at 33.0 µM 46% | [5]; at 50.0 µM 36.1% | [5]; at 100.0 µM 63% | [6]; at 1.2 µM -18% | [6]; at 3.7 µM -21% | [6]; at 11.0 µM -14% | [6]; at 33.0 µM 38% | [6]; at 100.0 µM 61% | [7]; [16] 3% | [7]; [17] 25% | [7]; at 50.0 µM 46.6% | [8]; at 1.2 µM 24% | [8]; at 3.7 µM 22% | [8]; at 11.0 µM 30% | [8]; at 33.0 µM 42% | [8]; at 100.0 µM 55% | [15]; [16] 24% | [9]; at 1.2 µM 4% | [9]; at 3.7 µM 26% | [9]; [16] 16% | [9]; at 11.0 µM 43% | [9]; at 33.0 µM 56% | [9]; [17] 49% | [9]; at 50.0 µM 43.1% | [9]; at 100.0 µM 62% | [10]; at 1.2 µM 5% | [10]; at 3.7 µM 11% | [10]; at 11.0 µM -4% | [10]; at 33.0 µM 26% | [10]; at 100.0 µM 45% | [11]; at 1.2 µM -10% | [11]; at 3.7 µM -2% | [11]; at 11.0 µM -3% | [11]; at 33.0 µM 23% | [11]; at 100.0 µM 33% | [12]; at 1.2 µM -3% | [12]; at 3.7 µM -2% | [12]; at 11.0 µM 4% | [12]; at 33.0 µM 32% | [12]; at 100.0 µM 47% | [13]; [16] 48% | [13]; at 50.0 µM 55.8% | [14]; at 1.2 µM 5% | [14]; at 3.7 µM 3% | [14]; at 11.0 µM 8% | [14]; at 33.0 µM 11% | [14]; at 100.0 µM 32%
active: [4]; [17] 98% | [4]; at 50.0 µM 70.3% | [5]; [17] 95% | [15]; [17] 72% | [15]; at 50.0 µM 72.7% | [13]; [17] 99%

BrCc1cccc2ccc3cccc(CBr)c3c12
inactive: [1]; at 1.2 µM -3% | [1]; at 3.7 µM -4% | [1]; at 11.0 µM -1% | [1]; at 33.0 µM 2% | [1]; at 100.0 µM 10% | [2]; at 1.2 µM -3% | [2]; at 3.7 µM -3% | [2]; at 11.0 µM -4% | [2]; at 33.0 µM -8% | [2]; at 100.0 µM -7% | [3]; at 1.2 µM 2% | [3]; at 3.7 µM 0% | [3]; at 11.0 µM 1% | [3]; at 33.0 µM -2% | [3]; at 100.0 µM 3% | [4]; at 1.2 µM -3% | [4]; at 3.7 µM -3% | [4]; [16] -1% | [4]; at 11.0 µM 0% | [4]; at 33.0 µM 1% | [4]; at 50.0 µM 66.3% | [4]; at 100.0 µM 10% | [5]; at 1.2 µM -2% | [5]; at 3.7 µM -1% | [5]; [16] -5% | [5]; at 11.0 µM -2% | [5]; at 33.0 µM -3% | [5]; at 50.0 µM 21.8% | [5]; at 100.0 µM -2% | [6]; at 1.2 µM -2% | [6]; at 3.7 µM -2% | [6]; at 11.0 µM -2% | [6]; at 33.0 µM -2% | [6]; at 100.0 µM 2% | [7]; [16] -3% | [8]; at 1.2 µM -2% | [8]; at 3.7 µM 0% | [8]; at 11.0 µM -3% | [8]; at 33.0 µM -13% | [8]; at 100.0 µM -12% | [15]; [16] -15% | [15]; [17] 21% | [15]; at 50.0 µM -24% | [9]; at 1.2 µM -12% | [9]; at 3.7 µM -14% | [9]; [16] 4% | [9]; at 11.0 µM -8% | [9]; at 33.0 µM -11% | [9]; [17] 50% | [9]; at 50.0 µM 65% | [9]; at 100.0 µM -6% | [10]; at 1.2 µM -2% | [10]; at 3.7 µM -5% | [10]; at 11.0 µM -4% | [10]; at 33.0 µM -6% | [10]; at 100.0 µM -4% | [11]; at 1.2 µM -3% | [11]; at 3.7 µM -3% | [11]; at 11.0 µM -2% | [11]; at 33.0 µM -2% | [11]; at 100.0 µM 1% | [12]; at 1.2 µM -3% | [12]; at 3.7 µM -3% | [12]; at 11.0 µM -4% | [12]; at 33.0 µM -3% | [12]; at 100.0 µM -1% | [13]; [16] -1% | [14]; at 1.2 µM -4% | [14]; at 3.7 µM 0% | [14]; at 11.0 µM -1% | [14]; at 33.0 µM 0% | [14]; at 100.0 µM 11%
active: [4]; [17] 85% | [5]; [17] 97% | [7]; [17] 85% | [7]; at 50.0 µM 72% | [13]; [17] 96% | [13]; at 50.0 µM 73.5%
